From PubChem BioAssay (NCI)
About 83,000 compounds went through this panel and 20% of them were active in at least one assay; those are over-represented in the sample as a whole.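 Values shown are percent growth following 48 h exposure of cells in 96-well plates to a single concentration of compound; below 10 was considered active.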 Values without a mark were called inactive. Activity calls are given as the source filed them.

system: MDA-MB-468 breast; assay: NCI-60 one-dose screen, 48 h (100 = growth as untreated, 0 = no growth, -100 = all killed); conditions: 10 µM unless noted

**Q.** CCCCCc1nc2c(c3c1CCCC3)CCCC2 was tested. Which growth did it give?
**A.** Its growth is 75.5%.

**Q.** With COc1ccc(/C=C/C(c2cc(OC)c(OC)c(OC)c2)n2cncn2)cc1O (centres undefined) as the molecule, how does the growth read?
**A.** Its growth is 8.27% (active).

**Q.** With Cc1ccc(C(=O)Nc2ccc(CNCCN3CCNCC3)c(C(F)(F)F)c2)cc1C#Cc1cnc2cccnn12 as the molecule, how does the growth read?
**A.** The growth was -83% (active).

**Q.** With COc1cc(NC(=O)c2cncnc2Nc2ccc3c(ccn3Cc3ccccn3)c2)cc(OC)c1 as the molecule, how does the growth read?
**A.** The growth was 15.6%.

**Q.** With CC/C=C\C[C@H]1CC=C2C(=O)C=C[C@@H]2CC=CCCCC(=O)O[C@@H](CCCCC)CC=C2C(=O)C=C[C@@H]2CC=CCCCC(=O)O[C@@H](CCCCC)CC=C2C(=O)C=C[C@@H]2CC=CCCCC(=O)O[C@@H](CCCCC)CC=C2C(=O)C=C[C@@H]2CC=CCCCC(=O)O1 as the molecule, how does the growth read?
**A.** Its growth is 29.8% [7.9 µM].

**Q.** O=C(Nc1cccc2ccccc12)c1cc2ccccc2cc1O was tested. Which growth did it give?
**A.** Its growth is -17.6% (active).

**Q.** Which growth does the source give for Nc1ccn(C2CC(N)C(CO)O2)c(=O)n1 (centres undefined) here?
**A.** Its growth is 101%.

**Q.** How did the growth turn out when COc1cc(Cn2c(SCC(=O)Nc3ccc(Cl)cc3)nc3ccccc3c2=O)cc(OC)c1OC was run?
**A.** The growth was 47.1%.

**Q.** With COc1cc(/C=C/C(=O)c2ccc(-n3cc(CN4CCN(c5cc6c(cc5F)c(=O)c(C(=O)O)cn6C5CC5)CC4)nn3)cc2)ccc1O as the molecule, how does the growth read?
**A.** Its growth is 64.8%.

**Q.** How did the growth turn out when COc1cc2nc3cc([N+](=O)[O-])ccc3c(Cl)c2cc1OC was run?
**A.** The growth was 10.7%.

**Q.** CCCCCCN1CCN(Cc2ccc(N(CC)CC)cc2)C(=O)C1=O was tested. Which growth did it give?
**A.** The growth was 22.9%.

**Q.** COc1cc(-c2[nH]ncc2Nc2ccc(Cl)cc2)cc(OC)c1OC was tested. Which growth did it give?
**A.** The growth was 55.7%.

**Q.** Which growth does the source give for COc1ccc(-c2nc(SCC(C)C)nc(Nc3ccc([N+](=O)[O-])cc3)c2C#N)cc1 here?
**A.** The growth was 93.4%.

**Q.** Which growth does the source give for COc1ccc(Cl)cc1NC(=O)c1cc2c([nH]1)-c1nc(NC(=O)C(C)(C)C)sc1CC2 here?
**A.** Its growth is 84.9%.

**Q.** With CCN(CC)CCCN1C(=O)c2c(c(C)c3c(oc4ccc(O)cc43)c2C)C1=O as the molecule, how does the growth read?
**A.** The growth was 75.7%.

**Q.** Which growth does the source give for CCc1c2cc(Cl)ccc2n2cc(Cc3ccccc3)[nH]c(=O)c12 here?
**A.** The growth was 115%.

**Q.** Which growth does the source give for COc1cc(N)ccc1Nc1c2ccccc2nc2ccccc12 here?
**A.** Its growth is 92.4%.

**Q.** Nc1cc2c([nH]c[n+]2CC#CCCl)c(SCC#CCCl)n1 was tested. Which growth did it give?
**A.** The growth was -57.1% (active).

**Q.** For N#C/C(=C\c1ccc(-c2cccc(Cl)c2)o1)C(=O)Nc1ncc(Cc2ccc(Cl)cc2)s1, which growth is on record?
**A.** The growth was 47%.

**Q.** For COc1ccc(-c2cc(-c3ccc(Cl)cc3)nc(NCCCCNc3ccnc4cc(Cl)ccc34)n2)cc1, which growth is on record?
**A.** The growth was 75.1%.

**Q.** Which growth does the source give for C=C1C(=O)O[C@H]2[C@H]1CC/C(CNC(=O)/C=C/c1ccc(Cl)cc1Cl)=C\CC[C@@]1(C)O[C@@H]21 here?
**A.** Its growth is -89.2% (active).

**Q.** O=C(C(=O)c1ccc2c(c1)OCO2)c1ccc2c(c1)OCO2 was tested. Which growth did it give?
**A.** The growth was 96.9%.

**Q.** For COc1cc(C2C3CC4CCCC[C@H]4N3[C@@]3(C(=O)Nc4cc(Cl)ccc43)C2C(=O)c2nc3ccccc3[nH]2)cc(OC)c1OC (some centres undefined), which growth is on record?
**A.** The growth was 52.8%.

**Q.** With CCOc1ccc2nc(NC(=O)c3ccc(C(F)(F)F)cc3)sc2c1 as the molecule, how does the growth read?
**A.** Its growth is 111%.

**Q.** O=C1c2cc3c(cc2-c2c1c1ccc(F)cc1c(=O)n2C[C@H](O)[C@@H](O)[C@H](O)CO)OCO3 was tested. Which growth did it give?
**A.** The growth was -45.2% (active).

**Q.** How did the growth turn out when C#C[C@@]1(O)[C@@H](CO)O[C@@H](n2cc(Br)c3c(N)ncnc32)[C@@H]1O was run?
**A.** Its growth is -45.1% (active).

**Q.** For COc1ccc(C(=O)c2c(N)c(C#N)cn2-c2ccccc2OC)cc1, which growth is on record?
**A.** The growth was 31%.

**Q.** For Cc1ccc(S(=O)(=O)OCC#CCOS(=O)(=O)c2ccc(C)cc2)cc1, which growth is on record?
**A.** Its growth is -25.3% (active).

**Q.** With CS(=O)(=O)N1CCc2c(-c3cnc(N)nc3)nc(N3CCOCC3)nc21 as the molecule, how does the growth read?
**A.** The growth was -27.9% (active).

**Q.** Which growth does the source give for COc1cc2c(cc1OC)N(CCO)C1=C(C(=O)OC1)C2c1ccc(Cl)c(Cl)c1 (centres undefined) here?
**A.** Its growth is 112%.

**Q.** How did the growth turn out when CS(=O)(=O)c1nccc(-c2c(-c3ccc(OCCc4ccccc4)cc3)nc3sccn23)n1 was run?
**A.** Its growth is -81.5% (active).

**Q.** CCOC(=O)C1=C(Nc2ccc(OC)cc2)C(N)=NC1=N was tested. Which growth did it give?
**A.** Its growth is 31.9%.

**Q.** CNCCNc1nc2ccccc2c2c(=O)c3cc(F)ccc3oc12 was tested. Which growth did it give?
**A.** The growth was 59.1%.

**Q.** How did the growth turn out when C#CCOc1cc(/C=N/Nc2nc(-c3ccc(OC)cc3)cs2)ccc1O was run?
**A.** Its growth is 43%.

**Q.** For COc1ccc(-c2c(N)noc2-c2cc(OC)c3c(c2)OCCO3)cc1, which growth is on record?
**A.** Its growth is -1.87% (active).

**Q.** For Cc1cc(O)c(C2=NN(c3ccc(S(N)(=O)=O)cc3)C(c3ccc(N(C)C)cc3)C2)c(C)c1Cl (centres undefined), which growth is on record?
**A.** The growth was 91.1%.

**Q.** Which growth does the source give for O=C1/C(=C/c2ccc(Cl)cc2)SC(=S)N1CCc1ccc(O)cc1 here?
**A.** The growth was 73.1%.

**Q.** How did the growth turn out when Nc1ccc(S(=O)(=O)O)c2ccc(N=Nc3ccc(N=Nc4ccc(S(=O)(=O)O)cc4)c4ccccc34)c(O)c12 was run?
**A.** Its growth is 96.6%.

**Q.** With CCOC(=O)N1C/C(=C/c2ccc(F)cc2)C(=O)/C(=C/c2ccc(F)cc2)C1 as the molecule, how does the growth read?
**A.** The growth was -55.6% (active).
